Experimental data: PubChem BioAssay (EPA / NIEHS)
Activity calls are given as the source filed them. How the source made its calls: active means hit-call score of the fitted dose curve at least 0.9, where 1 is the maximum; inactive means score below 0.9.

target: CCAAT/enhancer-binding protein beta (Homo sapiens) (UniProt P17676); test: ATG_C_EBP_CIS: Attagene CIS-FACTORIAL HepG2 Assay for human CCAAT/Enhancer Binding Protein (C/EBP) beta (AID 2282927); settings: HepG2 Attagene cis-factorial transcription factor reporter; actives raise or lower the signal
Sequence (P17676 whole entry, looked up): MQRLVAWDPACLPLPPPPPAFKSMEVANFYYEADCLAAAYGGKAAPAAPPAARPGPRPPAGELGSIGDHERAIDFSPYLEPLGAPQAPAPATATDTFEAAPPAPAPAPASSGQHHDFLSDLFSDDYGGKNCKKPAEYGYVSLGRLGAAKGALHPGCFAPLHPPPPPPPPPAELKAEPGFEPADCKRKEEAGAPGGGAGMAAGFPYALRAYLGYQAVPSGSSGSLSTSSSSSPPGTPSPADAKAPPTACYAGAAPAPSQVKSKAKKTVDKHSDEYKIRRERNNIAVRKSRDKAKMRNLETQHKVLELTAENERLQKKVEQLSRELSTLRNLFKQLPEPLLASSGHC
Procedure: ATG_CIS is a cell-based, multiplexed-readout assay that uses HepG2, a human liver cell line, with measurements taken at 24 hours after chemical dosing in a 24-well plate.ATG_C_EBP_CIS is one of 52 assay component(s) measured or calculated from the ATG_CIS assay. It is designed to make measurements of mRNA induction, a form of inducible reporter, as detected with fluorescence intensity signals by Reverse transcription polymerase chain reaction (RT-PCR) and Capillary electrophoresis technology.Data from the assay component ATG_C_EBP_CIS was analyzed into 1 assay endpoint. This assay endpoint, ATG_C_EBP_CIS, was analyzed with bidirectional fitting relative to DMSO as the negative control and baseline of activity. Using a type of inducible reporter, measures of mRNA for gain or loss-of-signal activity can be used to understand the reporter gene at the transcription factor-level as they relate to the gene CEBPB. Furthermore, this assay endpoint can be referred to as a primary readout, because this assay has produced multiple assay endpoints where this one serves a reporter gene function. To generalize the intended target to other relatable targets, this assay endpoint is annotated to the dna binding intended target family, where the subfamily is basic leucine zipper.
Human liver HepG2 cells are transiently transfected with multiple reporter transcription units (MRTUs) in 6-well plates using FuGene 6 reagent (Roche; 3 ml FuGene/1 mg DNA). The MRTU constructs are regulated by a cis-regulating element (promoter). […] A major difference between the CIS and TRANS system is that in CIS activities of endogenous TFs are measured, whereas the TRANS assay evaluates changes in activities of exogenous, chimeric NR-Gal4 proteins. […] At the end of 24 hour incubation, total RNA was isolated using TriZol reagent (Invitrogen). The isolated RNA is then reverse-transcribed using oligo(dT) primer and Mo-MLV reverse transcriptase (Invitrogen) with DNAse I (Ambion) treatment for 30 min. The one-tenth of the produced cDNA was amplified by PCR using Taq DNA polymerase (Invitrogen) and two reporter sequence-specific primers. The PCR products were fluorescently labeled by primer extension with 6-arboxyfluorescein (6-FAM) 5'-labeled reporter sequence-specific primer (2 min at 95 C, 20 s at 68 C and 10 min at 72 C) and these products were digested with 5U of HpaI (New England Biolabs) for 2h at 37 C. The fragments were purified using Qiaquick PCR columns (Qiagen), analyzed on an ABI 3130xL genetic analyzer (Applied Biosystems) with peak positions identified by using a set of X-rhodamine (ROX)-labeled MapMarker1000 molecular weight standards (BioVentures). The raw capillary electrophoresis data was processed using Attagraph software (Attagene).

| SMILES | outcome | AC50 |
| --- | --- | --- |
| COCCCOCCCOC | inactive | – |
| O=C(O)CCCC[C@@H]1SC[C@@H]2NC(=O)N[C@@H]21 | inactive | – |
| Cc1cc(O)c(Cl)c(C)c1Cl | inactive | – |
| CC(C)c1ccc2c(C(C)C)cc(C(C)C)c(S(=O)(=O)O)c2c1 | inactive | – |
| CC=CC(F)(F)C(F)(F)C(F)(F)F | inactive | – |
| c1ccc2c(c1)ccc1cc3c(ccc4ccccc43)cc12 | inactive | – |
| O=C1CCCCCN1SSN1CCCCCC1=O | inactive | – |
| O=C(Nc1ccccc1SSc1ccccc1NC(=O)c1ccccc1)c1ccccc1 | inactive | – |
| Oc1ccc(Cl)cc1Cc1cc(Cl)ccc1O | inactive | – |
| CC1(C)[C@H]2CC[C@]1(C)C(=O)C2 | inactive | – |
| CCCCCCCCO[C@@H]1O[C@H](CO)[C@@H](O)[C@H](O)[C@H]1O | inactive | – |
| CCCC(=O)OCc1ccccc1 | inactive | – |
| CCCCCCCCCCCCCCCCCC#N | inactive | – |
| C=CC(=O)NC(C)(C)CS(=O)(=O)O | inactive | – |
| CC1=Nc2ccc3ccccc3c2C1(C)C | inactive | – |
| CC(=O)CC(N)=O | inactive | – |
| Cc1ccc(N)c([N+](=O)[O-])c1 | inactive | – |
| O=P(O)(O)Oc1ccccc1 | inactive | – |
| COC(=O)c1ccc2cc(C(=O)OC)ccc2c1 | inactive | – |
| CC(C)(c1cc(Br)c(OCCO)c(Br)c1)c1cc(Br)c(OCCO)c(Br)c1 | – | 45.3 µM (active) |

| SMILES | outcome | AC50 |
| --- | --- | --- |
| N=c1ccn2c(n1)O[C@H]1[C@H](O)[C@@H](CO)O[C@H]12 | inactive | – |
| N#CCc1ccc(Cl)cc1Cl | inactive | – |
| O=C(O)CCCCCCCCCC(=O)O | inactive | – |
| CCCCCCCCCCOS(=O)(=O)O | inactive | – |
| C=C(C)c1cccc(C(C)(C)N=C=O)c1 | inactive | – |
| CC(=O)OCC(=O)[C@@]12N=C(C)O[C@@H]1C[C@H]1[C@@H]3CCC4=CC(=O)C=C[C@]4(C)[C@H]3[C@@H](O)C[C@@]12C | inactive | – |
| NC(CO)(CO)CO | inactive | – |
| O=C(O)C(c1ccc(Cl)cc1)c1ccc(Cl)cc1 | inactive | – |
| COC=O | inactive | – |
| CC(=O)Oc1ccc(C(C)=O)cc1 | inactive | – |
| ON(Cc1ccccc1)Cc1ccccc1 | inactive | – |
| O=C(O)c1cc2ccccc2nc1C(=O)O | inactive | – |
| S=C(NC1CCCCC1)NC1CCCCC1 | inactive | – |
| CCCCCCCCCCCCCCCC[N+](C)(C)CC | inactive | – |
| Nc1ccc(Cl)cc1Cl | inactive | – |
| CCCCCCOc1cc(C)c(O)c(C)c1C | inactive | – |
| CC1(C)O[C@@H]2C[C@H]3[C@@H]4C[C@H](F)C5=CC(=O)CC[C@]5(C)[C@H]4[C@@H](O)C[C@]3(C)[C@]2(C(=O)CO)O1 | inactive | – |
| NNC(=O)c1cccc(C(=O)NN)c1 | inactive | – |
| O=C1C(N(CO)C(=O)NCO)N(CO)C(=O)N1CO (stereo not given) | inactive | – |
| O=c1cc[nH]c(=S)[nH]1 | inactive | – |
